The record followed here is PubChem BioAssay (Tox21).

The nature of assay [1]: qHTS assay to identify small molecule antagonists of the thyroid receptor (TR) signaling pathway - cell viability counter screen (AID 743064). Further: nearly all actives have a fitted effect of over 50% in size. Further: potency means the concentration at half of the fitted maximal effect. The method, boiled down:
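Fluorescence from CellTiter-Fluor, added after 23.5 h exposure at 37 °C, reported viability of GH3.TRE-Luc cells co-treated with compound and 1 nM T3. Measured in the same wells as the luciferase TR readout.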
(Quantitative high-throughput screening tests each substance at several concentrations.)

Assay [2] can be described thus: qHTS assay to identify small molecule antagonists of the thyroid receptor (TR) signaling pathway (AID 743065). Further: nearly all actives have a fitted effect of over 55% in size. Further: potency means the concentration at half of the fitted maximal effect. The method, boiled down:
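Antagonism measured as loss of luciferase signal in GH3 cells stably carrying a TRE-luciferase reporter, co-treated with compound and T3 (1 nM final) for 23.5 h at 37 C. Viability was read in the same well by CellTiter-Fluor.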

The test system of assay [3] is thyroid hormone receptor (rat, GH3 cells). Put plainly: qHTS assay to identify small molecule agonists of the thyroid receptor (TR) signaling pathway (AID 743066; calls by dose curve).
Assay [4] is described as follows: qHTS assay to identify small molecule antagonists of the estrogen receptor alpha (ER-alpha) signaling pathway - cell viability counter screen (AID 743074; calls by dose curve; further: nearly all actives have a fitted effect of over 45% in size).
A short description of assay [5]: qHTS assay to identify small molecule antagonists of the estrogen receptor alpha (ER-alpha) signaling pathway using the BG1 cell line - cell viability counter screen (AID 743081).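 Further: compound given together with 17beta-estradiol as the ER stimulus; nearly all actives have a fitted effect of over 45% in size.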 Further: potency means the concentration at half of the fitted maximal effect.
The next assay concerns the target Aromatase (Homo sapiens) (UniProt P11511). Put plainly: qHTS assay to identify aromatase inhibitors (AID 743083). Further: nearly all actives have a fitted effect of over 55% in size. Further: potency means the concentration at half of the fitted maximal effect.
The target in assay [6] is Estrogen receptor (Homo sapiens) (UniProt P03372). Put plainly: qHTS assay to identify small molecule antagonists of the estrogen receptor alpha (ER-alpha) signaling pathway (AID 743069; active means well fitted curve in the direction sought with a large enough effect in the signal ratio in the repeat runs, not every such curve was filed as active; the % refers to the signal ratio). The method, boiled down:
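Fluorescence intensity from a beta-lactamase FRET substrate served as the read-out. Cells: HEK293 with stably integrated ER-alpha-UAS-bla reporter. Agonist 17beta-estradiol was co-added with compounds; incubation 18 hr at 37C, substrate 2 hr at room temperature.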

Assay [7] has the same target. Put plainly: qHTS assay to identify small molecule agonists of the estrogen receptor alpha (ER-alpha) signaling pathway (AID 743075; calls by dose curve).
Assay [8] has the same target. Put plainly: qHTS assay to identify small molecule agonists of the estrogen receptor alpha (ER-alpha) signaling pathway using the BG1 cell line (AID 743079). Further: nearly all actives have a fitted effect of over 20% in size. Further: potency means the concentration at half of the fitted maximal effect.
Assay [9] is described as follows: qHTS assay to identify small molecule antagonists of the estrogen receptor alpha (ER-alpha) signaling pathway using the BG1 cell line (AID 743080; calls by dose curve;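 further: BG1 cells stimulated with 17beta-estradiol alongside compound; nearly all actives have a fitted effect of over 25% in size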; further: potency means the concentration at half of the fitted maximal effect). The gist of the method: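 After 5 days in phenol-red-free 10% charcoal-stripped FBS medium, BG1-Luc-4E2 cells were seeded, left 24 h at 37 C, co-treated with compounds and 17beta-estradiol for 21.5 h, then assayed for viability and luciferase.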

Inconclusive results are not listed. Values without a mark were called inactive. Calls of active or inactive are those of the source. Unless noted, the call rests on the fitted dose curve; in most records, active means well fitted curve in the direction sought with a large enough effect in the repeat runs; inconclusive means weak or mixed curves; inactive means no such curve, though single readings can be large; an effect the other way counts as inactive or inconclusive.
On the % scale 0 is the no-effect control and ±100 the full control effect.

Aromatase (Homo sapiens), sequence (P11511 whole entry, looked up): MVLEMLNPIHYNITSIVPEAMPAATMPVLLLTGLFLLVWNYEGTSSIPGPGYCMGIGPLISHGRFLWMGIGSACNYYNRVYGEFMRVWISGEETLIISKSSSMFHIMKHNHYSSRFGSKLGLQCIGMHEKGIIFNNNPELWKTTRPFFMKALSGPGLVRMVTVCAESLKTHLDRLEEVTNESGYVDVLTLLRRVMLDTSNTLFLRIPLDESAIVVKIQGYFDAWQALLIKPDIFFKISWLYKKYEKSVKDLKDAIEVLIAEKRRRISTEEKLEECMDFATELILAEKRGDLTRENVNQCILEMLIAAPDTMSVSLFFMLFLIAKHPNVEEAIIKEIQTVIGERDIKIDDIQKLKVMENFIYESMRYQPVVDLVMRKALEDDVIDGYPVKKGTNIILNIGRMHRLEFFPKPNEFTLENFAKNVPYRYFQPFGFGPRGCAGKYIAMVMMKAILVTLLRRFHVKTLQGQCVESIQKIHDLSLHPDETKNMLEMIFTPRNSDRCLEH
Estrogen receptor (Homo sapiens), sequence (P03372 whole entry, looked up): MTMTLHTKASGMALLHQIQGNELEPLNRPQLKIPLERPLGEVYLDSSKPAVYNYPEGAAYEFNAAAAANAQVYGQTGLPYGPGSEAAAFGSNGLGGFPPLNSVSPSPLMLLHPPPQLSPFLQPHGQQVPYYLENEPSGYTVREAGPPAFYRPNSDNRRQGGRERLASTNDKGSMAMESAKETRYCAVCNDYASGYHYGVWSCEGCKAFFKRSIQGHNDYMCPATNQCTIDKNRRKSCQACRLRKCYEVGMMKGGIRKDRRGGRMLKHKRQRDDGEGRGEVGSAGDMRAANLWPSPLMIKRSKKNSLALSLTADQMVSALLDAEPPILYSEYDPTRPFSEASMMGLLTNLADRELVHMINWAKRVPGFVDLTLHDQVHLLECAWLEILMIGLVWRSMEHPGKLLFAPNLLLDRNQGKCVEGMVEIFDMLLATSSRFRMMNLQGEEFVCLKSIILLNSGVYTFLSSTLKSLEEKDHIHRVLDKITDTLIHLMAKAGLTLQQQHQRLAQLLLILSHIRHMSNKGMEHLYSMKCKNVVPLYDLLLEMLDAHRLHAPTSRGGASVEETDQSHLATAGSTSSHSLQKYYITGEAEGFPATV

With `O=C(O)c1ccc(O)cc1O`, the Potency entry (in [1]; in [2]; in assay [3]; in assay [4]; in assay [5]; with Aromatase (Homo sapiens)) was “inactive” each time.

As for `CCOC(=O)c1ccc(NC(=O)CN2CCCCC2)cc1`, the Potency entry in [1], in assay [3], in assay [6], in [4], in assay [7] and in assay [5] was “inactive” each time. For the same molecule, in the assay with Aromatase (Homo sapiens), the Potency entry was “inactive”.

Take `CC(C)N=C=NC(C)C`: the Potency result (in [1]; in assay [3]; in assay [6]; in [4]; in assay [5]; with Aromatase (Homo sapiens)) was “inactive” in each case.

Take `CCCCCCCC(=O)OCCCCCC`: the Potency result (in assay [1]; in assay [2]; in assay [3]; in [4]; in assay [5]; with Aromatase (Homo sapiens)) was “inactive” each time.

As to `CC(C)c1ccc(C#N)cc1`, the Potency result in [1], in [3], in [4], in assay [7], in assay [8] and in assay [5] was “inactive” each time. Further, the Potency entry in the assay with Aromatase (Homo sapiens) was “inactive”.

With `C=Cc1ccc(OC(C)=O)cc1`, the Potency entry in assay [1], in assay [2], in assay [3], in assay [7], in [8] and in assay [9] was “inactive” in each case. For the same molecule, the Potency entry (in assay [5]; with Aromatase (Homo sapiens)) was “inactive” each time.

On to `COC(=O)c1sccc1S(N)(=O)=O`, for which the Potency result in assay [1], in assay [3], in assay [6], in assay [4], in [7] and in assay [8] was “inactive” throughout. Further, the Potency result (in [9]; in [5]; with Aromatase (Homo sapiens)) was “inactive” throughout.

With `O=C(CCS)OCC(COC(=O)CCS)(COC(=O)CCS)COC(=O)CCS`, the Potency result in [1], in assay [3], in assay [6], in assay [4], in assay [7] and in assay [8] was “inactive” in each case. The Potency result (in assay [5]; with Aromatase (Homo sapiens)) was “inactive” each time.

Consider `CC1=CC[C@@]23C[C@@H]1C(C)(C)[C@@H]2CC[C@H]3C`, for which the Potency result (in assay [1]; in [2]; in assay [3]; in assay [4]; in [5]; with Aromatase (Homo sapiens)) was “inactive” throughout.

As for `O=c1[nH][nH]c(=O)c2cc([N+](=O)[O-])ccc12`, the Potency entry in assay [1], in [3], in assay [6], in [4], in assay [7] and in [8] was “inactive” each time. Also, the Potency result (in [9]; in [5]; with Aromatase (Homo sapiens)) was “inactive” in each case.

As for `CC[C@H]1OC(=O)[C@H](C)[C@@H](O[C@H]2C[C@@](C)(OC)[C@@H](O)[C@H](C)O2)[C@H](C)[C@@H](O[C@@H]2O[C@H](C)C[C@H](N(C)C)[C@H]2O)[C@](C)(O)C[C@@H](C)C(=O)[C@H](C)[C@@H](O)[C@]1(C)O`, the Potency result (in assay [1]; in assay [2]; in assay [3]; in assay [4]; in assay [5]; with Aromatase (Homo sapiens)) was “inactive” in each case.

Regarding `CC(C)(O)CCc1ccccc1`, the Potency entry in assay [1], in assay [3], in assay [6], in assay [4], in [7] and in assay [8] was “inactive” throughout. The Potency result (in assay [9]; in assay [5]; in the assay with Aromatase (Homo sapiens)) was “inactive” each time.

`COc1cc(NC(C)CCCN)c2ncccc2c1` (stereo not drawn): the Potency is 11.4 µM (active) in assay [1] and 10.1 µM (active) in [5]. Further, the Potency entry (in [3]; in [6]; in assay [4]; in assay [7]; in the assay with Aromatase (Homo sapiens)) was “inactive” in each case.

On to `CCOC(=O)c1c(N)sc2c1CCN(Cc1ccccc1)C2`, for which the Potency entry (in [1]; in [3]; in [6]; in assay [4]; in assay [7]; in the assay with Aromatase (Homo sapiens)) was “inactive” each time.

Regarding `CC(C)(C)C1(CCc2ccc(Cl)cc2)CO1` (stereo not drawn), the Potency result in [1], in assay [3], in assay [6], in [4], in [7] and in assay [8] was “inactive” in each case. For the same molecule, the Potency result (in assay [9]; in assay [5]; with Aromatase (Homo sapiens)) was “inactive” in each case.

With `CC(=O)NNC(C)=O`, the Potency result in assay [1], in [3], in [6], in assay [4], in assay [7] and in assay [8] was “inactive” in each case. Besides, the Potency result (in assay [5]; in the assay with Aromatase (Homo sapiens)) was “inactive” each time.

As for `CNS(=O)(=O)c1cc(C(=O)N2CCC(CCN3C4CCC3CC(n3c(C)nc5ccccc53)C4)(c3cccc(F)c3)CC2)c(Cl)cc1F` (stereo not drawn), the Potency was 54.5 µM (active) in assay [1], 48.6 µM (active) in [2] and 68.6 µM (active) with Aromatase (Homo sapiens). In addition, the Potency result in [4] and in assay [5] was “inactive” throughout.

Turning to `CC(C)(O)c1coc(S(=O)(=O)NC(=O)Nc2c3c(cc4c2CCC4)CCC3)c1`, the Potency entry (in assay [1]; in assay [2]; in [3]; in assay [4]; in assay [5]; in the assay with Aromatase (Homo sapiens)) was “inactive” in each case.

With `OCC(CO)n1cnc(-c2ccc(F)cc2)c1-c1ccnc(Oc2ccccc2)n1`, the Potency result in assay [1], in [3], in assay [6], in assay [4], in [7] and in assay [8] was “inactive” in each case. The Potency entry (in [9]; in [5]; in the assay with Aromatase (Homo sapiens)) was “inactive” in each case.

Consider `CCC(Cl)CC(Cl)C(Cl)C(Cl)C(Cl)C(C)Cl` (stereo not drawn), for which the Potency result (in [1]; in assay [2]; in assay [5]; with Aromatase (Homo sapiens)) was “inactive” in each case. For the same molecule, in assay [4], the activity, negative = cytotoxicity is -22.7% [at 15 µM]. Also, the activation in assay [7] was 3.15% [at 14.9 µM]. The Potency in assay [8] was 0.594 µM (active).

As for `CC1CCc2nccnc21` (stereo not drawn), the Potency entry in assay [1], in assay [3], in assay [6], in [4], in [7] and in assay [8] was “inactive” throughout. Also, the Potency entry (in assay [5]; in the assay with Aromatase (Homo sapiens)) was “inactive” in each case.

As for `c1ccc(CNc2ncnc3c2ncn3C2CCCCO2)cc1` (stereo not drawn), the Potency result in assay [1], in [3], in [6], in assay [4], in [7] and in [5] was “inactive” throughout. Besides, the Potency result with Aromatase (Homo sapiens) was “inactive”. Moreover, in assay [8], the Potency is 3.44 µM (active).

For the molecule `COc1cc(S(=O)(=O)Nc2ccccc2)c(OC)cc1N`, the Potency entry in assay [1], in assay [2], in [3], in assay [7], in assay [8] and in assay [9] was “inactive” each time. Besides, the Potency result (in [5]; with Aromatase (Homo sapiens)) was “inactive” throughout.

In the case of `CN1C(CSCC(F)(F)F)Nc2cc(Cl)c(S(N)(=O)=O)cc2S1(=O)=O` (stereo not drawn), the Potency result in [1], in assay [3], in assay [6], in assay [4], in assay [7] and in assay [8] was “inactive” throughout. In addition, the Potency entry (in assay [9]; in assay [5]; with Aromatase (Homo sapiens)) was “inactive” each time.

For `O=[N+]([O-])C1(Br)COCOC1`, the Potency in assay [1] was 17.2 µM (active); in assay [2] it was 15.4 µM (active); in assay [9], 96.9 µM (active); with Aromatase (Homo sapiens), 30.6 µM (active). Moreover, the Potency result in [6], in assay [4], in assay [7], in assay [8] and in [5] was “inactive” in each case.

`O=C(Nc1ccc(C(=O)O)c(O)c1)c1ccccc1`: the Potency entry in [1], in assay [3], in [4], in assay [7], in assay [8] and in assay [5] was “inactive” throughout. In addition, the Potency result with Aromatase (Homo sapiens) was “inactive”.

For the molecule `CC1CCC(C(C)CS)CC1S` (stereo not drawn), the Potency entry (in [1]; in [3]; in assay [4]; in assay [5]; with Aromatase (Homo sapiens)) was “inactive” in each case.

For `CCCCCC`, the Potency result (in assay [1]; in assay [3]; in [4]; in assay [5]; with Aromatase (Homo sapiens)) was “inactive” throughout.

Turning to `COc1ccc(-n2nc(C(F)F)cc2-c2ccc(S(C)=O)cc2)cc1` (stereo not drawn), the Potency entry in assay [1], in assay [3], in assay [4], in [7], in assay [8] and in assay [5] was “inactive” in each case. The Potency entry with Aromatase (Homo sapiens) was “inactive”.

For `CCCOC(=O)c1c(Cl)c(Cl)c(Cl)c(Cl)c1C(=O)OCCC`, the Potency result in assay [1], in assay [3], in [4] and in assay [5] was “inactive” throughout.

As for `CCCCCCCCCCCCCOS(=O)(=O)O`, the Potency entry (in [1]; in [3]; in assay [4]; in assay [5]; with Aromatase (Homo sapiens)) was “inactive” each time.

Turning to `O=S(=O)(Cl)c1c(Cl)cccc1Cl`, the Potency result in assay [1], in [6], in [4], in [7], in [8] and in [9] was “inactive” throughout. Moreover, the Potency result (in assay [5]; with Aromatase (Homo sapiens)) was “inactive” each time.

For the molecule `CC(=O)OCCC1CCCCC1`, the Potency result in [2], in assay [3], in assay [6], in assay [4], in [7] and in [8] was “inactive” throughout. The Potency result (in assay [9]; in assay [5]; in the assay with Aromatase (Homo sapiens)) was “inactive” each time.

In the case of `CCCCCCC(O)CCCCCCCCCCC(=O)OC` (stereo not drawn), the Potency result in assay [1], in assay [3], in assay [4] and in [5] was “inactive” throughout.

Consider `CC12CC3CC(C)(C1)CC(N)(C3)C2`, for which, in assay [1], the Potency was 29.8 µM (active). Further, the Potency entry (in assay [6]; in [7]; in assay [8]; in assay [9]; in [5]; in the assay with Aromatase (Homo sapiens)) was “inactive” throughout.

For the molecule `O=C(Oc1ccccc1)c1ccc2ccccc2c1O`, the Potency result (in assay [1]; in assay [3]; in [4]; in assay [7]; in assay [5]; with Aromatase (Homo sapiens)) was “inactive” each time.
